In the supplement of paper PMC11732987, “Enantioselective OTUD7B fragment discovery through chemoproteomics screening and high-throughput optimisation” (Communications Chemistry, 2025):

Assays:
Assay in all cases: log2 ratio of Biotin-Ahx-Ub-VS probe labelling (fragment/DMSO); higher = less target engagement (more negative = stronger competition), active = hit call of the paper (q ≤ 0.05, log2 ratio ≤ -1)
Details in all cases: compound concentration: 200 uM; treatment time: 3 h
USP34 = USP34 (UniProt Q70CQ2)
Outline: (§1)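 HEK293T lysate, 495 µg per sample in Tris/CHAPS/IGEPAL buffer with protease inhibitors, was treated in triplicate with fragment at 200 µM or vehicle for 3 h and then with Biotin-Ahx-Ub-VS at 0.5 µM final for 1 h. Labelled DUBs were NeutrAvidin-enriched, digested with LysC and trypsin, and run by diaPASEF LC-MS/MS. Spectronaut label-free quantities were global-median-normalised, and values are average log2 fragment/vehicle ratios by unpaired t-test on proteins with ≥2 unique peptides.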

USP36 = biological target: T1, USP36 (UniProt Q9P275)
T1 sequence (whole entry): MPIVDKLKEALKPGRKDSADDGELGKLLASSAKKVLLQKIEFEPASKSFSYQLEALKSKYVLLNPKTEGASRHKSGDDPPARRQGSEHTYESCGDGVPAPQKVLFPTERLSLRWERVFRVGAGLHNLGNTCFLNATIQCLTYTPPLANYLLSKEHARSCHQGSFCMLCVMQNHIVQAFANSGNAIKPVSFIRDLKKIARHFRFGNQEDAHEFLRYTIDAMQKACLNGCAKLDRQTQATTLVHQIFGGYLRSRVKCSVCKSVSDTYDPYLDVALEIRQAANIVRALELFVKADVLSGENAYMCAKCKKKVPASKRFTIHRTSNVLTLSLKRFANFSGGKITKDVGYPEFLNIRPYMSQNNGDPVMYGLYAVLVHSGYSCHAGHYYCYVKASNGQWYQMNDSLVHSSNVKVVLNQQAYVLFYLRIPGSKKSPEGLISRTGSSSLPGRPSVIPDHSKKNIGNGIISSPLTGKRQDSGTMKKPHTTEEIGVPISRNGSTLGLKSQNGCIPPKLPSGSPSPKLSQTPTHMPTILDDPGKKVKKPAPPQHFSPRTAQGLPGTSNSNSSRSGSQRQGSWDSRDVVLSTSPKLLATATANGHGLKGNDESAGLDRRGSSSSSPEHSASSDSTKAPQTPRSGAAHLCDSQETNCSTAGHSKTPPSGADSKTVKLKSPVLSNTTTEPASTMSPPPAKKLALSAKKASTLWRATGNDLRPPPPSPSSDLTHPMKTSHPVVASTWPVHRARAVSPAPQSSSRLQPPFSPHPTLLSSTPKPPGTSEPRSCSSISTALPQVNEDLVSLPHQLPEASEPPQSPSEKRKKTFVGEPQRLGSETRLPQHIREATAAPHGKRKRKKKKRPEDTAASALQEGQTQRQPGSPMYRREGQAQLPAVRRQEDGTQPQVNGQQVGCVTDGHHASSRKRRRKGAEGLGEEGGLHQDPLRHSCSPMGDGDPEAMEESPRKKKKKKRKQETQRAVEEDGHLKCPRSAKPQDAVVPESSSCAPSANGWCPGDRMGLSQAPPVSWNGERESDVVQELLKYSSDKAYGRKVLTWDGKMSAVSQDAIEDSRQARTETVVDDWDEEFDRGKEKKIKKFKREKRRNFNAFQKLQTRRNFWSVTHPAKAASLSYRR
Outline: as §1

USP38 = biological target: T2, USP38 (UniProt Q8NB14)
T2 sequence (whole entry): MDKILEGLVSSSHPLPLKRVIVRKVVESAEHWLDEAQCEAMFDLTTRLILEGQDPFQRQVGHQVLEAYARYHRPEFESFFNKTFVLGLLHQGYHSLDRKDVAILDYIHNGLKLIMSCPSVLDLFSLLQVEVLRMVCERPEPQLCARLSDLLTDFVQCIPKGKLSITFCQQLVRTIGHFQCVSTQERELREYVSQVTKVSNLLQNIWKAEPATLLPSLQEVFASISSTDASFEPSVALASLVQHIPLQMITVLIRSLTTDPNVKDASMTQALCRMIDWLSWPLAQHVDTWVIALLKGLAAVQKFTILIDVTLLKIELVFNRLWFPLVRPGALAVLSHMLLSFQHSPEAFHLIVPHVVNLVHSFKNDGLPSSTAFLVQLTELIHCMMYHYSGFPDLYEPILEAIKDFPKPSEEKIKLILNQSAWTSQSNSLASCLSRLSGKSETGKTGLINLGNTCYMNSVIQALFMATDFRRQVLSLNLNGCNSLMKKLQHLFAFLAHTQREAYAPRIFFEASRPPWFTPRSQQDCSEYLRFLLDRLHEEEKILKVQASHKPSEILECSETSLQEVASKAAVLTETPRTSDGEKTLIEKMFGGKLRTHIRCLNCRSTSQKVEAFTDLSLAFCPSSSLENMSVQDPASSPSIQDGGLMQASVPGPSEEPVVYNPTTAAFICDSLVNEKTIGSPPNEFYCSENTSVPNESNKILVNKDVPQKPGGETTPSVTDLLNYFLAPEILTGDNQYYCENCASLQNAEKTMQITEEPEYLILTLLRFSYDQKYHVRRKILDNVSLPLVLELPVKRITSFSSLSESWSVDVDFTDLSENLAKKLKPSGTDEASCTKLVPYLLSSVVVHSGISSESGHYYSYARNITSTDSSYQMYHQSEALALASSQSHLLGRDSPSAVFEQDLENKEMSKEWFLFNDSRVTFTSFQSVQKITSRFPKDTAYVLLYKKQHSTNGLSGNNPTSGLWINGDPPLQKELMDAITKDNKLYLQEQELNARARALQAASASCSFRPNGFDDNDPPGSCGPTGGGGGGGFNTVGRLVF
Outline: as §1

USP39 = biological target: T3, USP39 (UniProt Q53GS9)
T3 sequence (whole entry): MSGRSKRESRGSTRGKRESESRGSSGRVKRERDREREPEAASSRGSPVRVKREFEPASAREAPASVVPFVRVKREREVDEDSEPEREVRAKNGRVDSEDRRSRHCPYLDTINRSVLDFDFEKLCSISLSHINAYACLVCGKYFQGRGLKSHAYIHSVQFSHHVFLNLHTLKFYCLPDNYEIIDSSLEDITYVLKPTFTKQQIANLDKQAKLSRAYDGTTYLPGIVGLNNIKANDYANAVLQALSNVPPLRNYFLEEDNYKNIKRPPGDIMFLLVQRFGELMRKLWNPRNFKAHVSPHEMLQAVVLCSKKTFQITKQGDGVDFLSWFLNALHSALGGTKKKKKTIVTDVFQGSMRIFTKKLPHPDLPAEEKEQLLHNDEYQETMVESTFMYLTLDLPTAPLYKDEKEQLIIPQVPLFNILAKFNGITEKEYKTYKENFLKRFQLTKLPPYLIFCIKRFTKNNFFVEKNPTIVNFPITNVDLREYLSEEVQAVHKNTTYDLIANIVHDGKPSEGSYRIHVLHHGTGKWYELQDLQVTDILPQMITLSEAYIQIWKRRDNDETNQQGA
Outline: as §1

USP4 = biological target: T4, USP4 (UniProt Q13107)
T4 sequence (whole entry): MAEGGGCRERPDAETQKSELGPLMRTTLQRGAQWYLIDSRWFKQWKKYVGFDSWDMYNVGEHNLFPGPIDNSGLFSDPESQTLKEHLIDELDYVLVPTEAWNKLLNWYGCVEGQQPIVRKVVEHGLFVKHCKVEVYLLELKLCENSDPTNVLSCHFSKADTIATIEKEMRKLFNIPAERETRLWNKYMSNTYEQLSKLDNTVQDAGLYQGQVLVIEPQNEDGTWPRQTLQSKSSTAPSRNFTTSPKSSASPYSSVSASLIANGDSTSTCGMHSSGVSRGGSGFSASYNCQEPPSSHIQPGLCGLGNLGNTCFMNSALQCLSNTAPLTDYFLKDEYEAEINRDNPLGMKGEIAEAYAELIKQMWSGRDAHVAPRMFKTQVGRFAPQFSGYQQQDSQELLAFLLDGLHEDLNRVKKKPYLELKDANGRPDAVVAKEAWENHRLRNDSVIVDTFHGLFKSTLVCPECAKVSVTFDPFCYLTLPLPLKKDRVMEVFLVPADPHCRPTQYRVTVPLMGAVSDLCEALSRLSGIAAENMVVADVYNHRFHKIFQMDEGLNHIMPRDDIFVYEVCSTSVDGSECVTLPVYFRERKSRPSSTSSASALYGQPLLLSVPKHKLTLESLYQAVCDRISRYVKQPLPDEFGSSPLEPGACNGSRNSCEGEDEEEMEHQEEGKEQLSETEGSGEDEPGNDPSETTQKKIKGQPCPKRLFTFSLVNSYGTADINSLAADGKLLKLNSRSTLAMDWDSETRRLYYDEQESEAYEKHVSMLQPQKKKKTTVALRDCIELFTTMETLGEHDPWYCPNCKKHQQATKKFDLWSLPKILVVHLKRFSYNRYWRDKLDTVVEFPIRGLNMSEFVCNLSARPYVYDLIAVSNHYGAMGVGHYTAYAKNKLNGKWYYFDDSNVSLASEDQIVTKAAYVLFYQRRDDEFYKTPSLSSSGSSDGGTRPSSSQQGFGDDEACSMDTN
Outline: as §1

Measured: log2 ratio of Biotin-Ahx-Ub-VS probe labelling

Chain of USP34 (Q70CQ2 whole entry, the tested form may be a part): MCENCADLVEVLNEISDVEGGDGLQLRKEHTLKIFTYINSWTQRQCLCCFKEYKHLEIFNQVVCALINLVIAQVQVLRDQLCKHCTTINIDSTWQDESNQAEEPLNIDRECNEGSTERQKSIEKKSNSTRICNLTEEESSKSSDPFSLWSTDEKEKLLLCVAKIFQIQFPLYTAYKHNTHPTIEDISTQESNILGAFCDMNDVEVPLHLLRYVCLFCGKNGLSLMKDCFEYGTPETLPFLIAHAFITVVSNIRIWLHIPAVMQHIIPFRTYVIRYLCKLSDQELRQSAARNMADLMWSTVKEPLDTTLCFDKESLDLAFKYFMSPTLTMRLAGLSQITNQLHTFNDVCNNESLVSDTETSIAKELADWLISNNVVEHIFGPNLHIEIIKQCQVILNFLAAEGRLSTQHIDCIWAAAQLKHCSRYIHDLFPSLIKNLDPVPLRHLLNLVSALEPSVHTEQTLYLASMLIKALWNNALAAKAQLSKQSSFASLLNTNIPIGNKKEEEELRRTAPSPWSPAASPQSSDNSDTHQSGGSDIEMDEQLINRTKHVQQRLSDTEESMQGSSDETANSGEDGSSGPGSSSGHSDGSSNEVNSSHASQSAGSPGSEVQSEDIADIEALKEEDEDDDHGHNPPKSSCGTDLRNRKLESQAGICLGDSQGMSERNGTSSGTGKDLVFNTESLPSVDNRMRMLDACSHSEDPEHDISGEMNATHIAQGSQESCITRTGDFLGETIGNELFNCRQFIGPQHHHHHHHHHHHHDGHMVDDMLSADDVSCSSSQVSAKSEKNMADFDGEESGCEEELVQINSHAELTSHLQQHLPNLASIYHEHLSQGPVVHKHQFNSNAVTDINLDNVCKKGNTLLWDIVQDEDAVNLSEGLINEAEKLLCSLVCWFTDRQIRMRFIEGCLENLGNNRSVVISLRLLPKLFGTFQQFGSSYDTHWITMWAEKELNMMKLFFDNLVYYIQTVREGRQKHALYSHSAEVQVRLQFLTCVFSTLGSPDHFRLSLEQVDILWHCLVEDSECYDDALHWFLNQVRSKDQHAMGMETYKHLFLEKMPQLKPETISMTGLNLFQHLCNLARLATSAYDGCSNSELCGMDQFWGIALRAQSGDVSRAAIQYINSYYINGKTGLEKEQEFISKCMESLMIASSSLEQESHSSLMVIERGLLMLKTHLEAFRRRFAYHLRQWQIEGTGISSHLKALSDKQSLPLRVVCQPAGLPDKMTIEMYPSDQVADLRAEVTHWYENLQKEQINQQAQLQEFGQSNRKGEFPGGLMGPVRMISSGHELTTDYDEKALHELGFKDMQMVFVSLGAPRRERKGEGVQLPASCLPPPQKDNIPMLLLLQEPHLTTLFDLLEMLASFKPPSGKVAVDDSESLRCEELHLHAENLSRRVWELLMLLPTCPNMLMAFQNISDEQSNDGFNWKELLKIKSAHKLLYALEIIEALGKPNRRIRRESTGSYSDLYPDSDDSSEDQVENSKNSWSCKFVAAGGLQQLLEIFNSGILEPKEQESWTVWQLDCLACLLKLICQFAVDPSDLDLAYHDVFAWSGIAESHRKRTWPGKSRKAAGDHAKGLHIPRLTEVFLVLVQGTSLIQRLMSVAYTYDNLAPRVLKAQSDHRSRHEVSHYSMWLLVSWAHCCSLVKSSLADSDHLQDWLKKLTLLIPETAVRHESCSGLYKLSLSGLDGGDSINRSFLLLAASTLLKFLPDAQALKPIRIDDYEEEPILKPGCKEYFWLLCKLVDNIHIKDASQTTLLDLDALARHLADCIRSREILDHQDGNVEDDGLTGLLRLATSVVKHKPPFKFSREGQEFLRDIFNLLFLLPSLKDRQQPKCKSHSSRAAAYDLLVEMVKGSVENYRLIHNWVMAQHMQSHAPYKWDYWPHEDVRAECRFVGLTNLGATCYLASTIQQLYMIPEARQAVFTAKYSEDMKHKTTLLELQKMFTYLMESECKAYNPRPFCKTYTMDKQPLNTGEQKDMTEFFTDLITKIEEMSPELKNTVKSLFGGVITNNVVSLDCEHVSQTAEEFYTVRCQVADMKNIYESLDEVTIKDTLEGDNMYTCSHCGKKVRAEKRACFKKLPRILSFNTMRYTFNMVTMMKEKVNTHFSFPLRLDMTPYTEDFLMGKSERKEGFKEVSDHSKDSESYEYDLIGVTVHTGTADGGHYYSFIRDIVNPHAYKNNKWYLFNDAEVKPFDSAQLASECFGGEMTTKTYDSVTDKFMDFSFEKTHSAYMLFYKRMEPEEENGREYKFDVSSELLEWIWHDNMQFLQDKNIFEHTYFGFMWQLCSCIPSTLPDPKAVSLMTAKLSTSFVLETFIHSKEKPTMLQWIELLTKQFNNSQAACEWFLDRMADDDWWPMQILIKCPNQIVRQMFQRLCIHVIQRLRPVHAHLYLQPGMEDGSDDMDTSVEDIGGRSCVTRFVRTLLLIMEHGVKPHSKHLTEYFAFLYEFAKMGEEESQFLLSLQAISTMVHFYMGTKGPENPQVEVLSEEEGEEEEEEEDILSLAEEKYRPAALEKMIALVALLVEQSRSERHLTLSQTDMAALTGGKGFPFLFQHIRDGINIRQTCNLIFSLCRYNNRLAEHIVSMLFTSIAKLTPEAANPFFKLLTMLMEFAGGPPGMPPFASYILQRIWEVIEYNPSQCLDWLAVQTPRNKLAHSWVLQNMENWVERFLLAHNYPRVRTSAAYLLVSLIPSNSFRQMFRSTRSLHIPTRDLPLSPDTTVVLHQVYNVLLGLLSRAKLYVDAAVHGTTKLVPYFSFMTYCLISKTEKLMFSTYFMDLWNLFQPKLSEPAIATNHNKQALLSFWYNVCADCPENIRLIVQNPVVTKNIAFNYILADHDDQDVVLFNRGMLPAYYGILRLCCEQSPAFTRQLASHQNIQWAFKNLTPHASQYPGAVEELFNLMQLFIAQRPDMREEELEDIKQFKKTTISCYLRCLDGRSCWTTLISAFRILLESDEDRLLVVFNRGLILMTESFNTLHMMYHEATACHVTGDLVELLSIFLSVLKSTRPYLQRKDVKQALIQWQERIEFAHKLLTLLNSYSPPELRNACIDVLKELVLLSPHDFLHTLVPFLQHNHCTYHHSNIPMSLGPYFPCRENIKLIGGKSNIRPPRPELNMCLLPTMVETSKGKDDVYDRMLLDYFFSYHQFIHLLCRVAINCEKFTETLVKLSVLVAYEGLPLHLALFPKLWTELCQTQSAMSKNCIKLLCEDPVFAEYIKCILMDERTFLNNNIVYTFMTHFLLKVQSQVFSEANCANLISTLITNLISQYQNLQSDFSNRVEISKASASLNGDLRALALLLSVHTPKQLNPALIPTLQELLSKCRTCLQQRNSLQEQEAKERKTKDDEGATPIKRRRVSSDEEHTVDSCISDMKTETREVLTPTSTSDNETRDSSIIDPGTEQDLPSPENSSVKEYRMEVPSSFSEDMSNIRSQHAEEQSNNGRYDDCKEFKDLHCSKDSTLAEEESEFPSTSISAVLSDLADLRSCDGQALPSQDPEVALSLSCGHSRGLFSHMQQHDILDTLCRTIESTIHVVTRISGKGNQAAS

Cl.Cn1nccc1C(NC(=O)CCl)c1ccccc1 (stereo not given)
inactive: USP34 -0.0966 | USP36 0.193 | USP38 -0.0261 | USP39 0.0185 | USP4 -0.116
